Nine compounds from PubChem BioAssay (NCI) can be followed below.

Some test systems named below: HCT-15 colon; HT29 colon; SNB-19 CNS; PC-3 prostate; SK-MEL-5 melanoma; UACC-62 melanoma; LOX IMVI melanoma; SK-MEL-28 melanoma; SK-MEL-2 melanoma; EKVX NSCLC; SN12C renal; UO-31 renal; TK-10 renal; ACHN renal; CAKI-1 renal; A498 renal; CCRF-CEM leukemia; MOLT-4 leukemia; U251 CNS.
Test in all cases: NCI-60 one-dose screen, 48 h (100 = growth as untreated, 0 = no growth, -100 = all killed)
Settings in all cases: 10 µM unless noted

The panel holds about 83,000 compounds, 20% with a hit somewhere; the sample as a whole holds those more often.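 Testing used 96-well plates and a 48-hour single-concentration exposure. Example: -40 means 40% of the starting cells died.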 Unmarked numbers belong to inactive results. Calls of active or inactive are those of the source. Rule for the calls: active = growth percent below 10; inactive = the rest.

Take `CCOc1ccccc1NC(=O)CCC(=O)OC`: the growth in the experiment on HCT-15 colon was 105%; with HT29 colon, 89.7%; in the experiment with SNB-19 CNS it was 111%; in the experiment with PC-3 prostate it was 93.5%; with SK-MEL-5 melanoma it was 99.7%; with UACC-62 melanoma it was 106%. Besides, the growth is 102% in the experiment on LOX IMVI melanoma; 101% with SK-MEL-28 melanoma; 121% with SK-MEL-2 melanoma; 94.3% in the experiment with EKVX NSCLC; 108% in the experiment on SN12C renal; 81.8% in the experiment with UO-31 renal. Moreover, the growth in the experiment on TK-10 renal is 98.7%; in the experiment with ACHN renal it was 106%; in the experiment with CAKI-1 renal, 92.4%; in the experiment on A498 renal it was 100%; with CCRF-CEM leukemia, 108%; with MOLT-4 leukemia it was 94.8%.

With `Cc1cc(C)n(C(=O)CSc2nc3sc4c(c3c(=O)n2-c2ccccc2)CCCCC4)n1`, the growth with HCT-15 colon was 103%; in the experiment on HT29 colon, 105%; with SNB-19 CNS, 95.4%; with U251 CNS it was 97.4%; in the experiment on PC-3 prostate, 99%; with SK-MEL-5 melanoma it was 93%. Further, the growth in the experiment on UACC-62 melanoma was 95.6%; in the experiment with LOX IMVI melanoma, 98.9%; in the experiment with SK-MEL-28 melanoma, 110%; in the experiment with SK-MEL-2 melanoma, 98.3%; in the experiment with EKVX NSCLC, 97%; with SN12C renal it was 91.9%. For the same compound, the growth in the experiment with UO-31 renal was 90.6%; in the experiment with TK-10 renal, 101%; with ACHN renal it was 100%; in the experiment with CAKI-1 renal, 95.2%; in the experiment with A498 renal, 99.5%; in the experiment with CCRF-CEM leukemia it was 95.5%. Also, the growth in the experiment on MOLT-4 leukemia is 95.2%.

For the compound `COC(=O)CNC(=O)c1ccc(NC(=O)c2[nH]c(C)c(Cl)c2Cl)c(O[C@H]2CCNC2)c1`, the growth in the experiment with HCT-15 colon is 107%; in the experiment with HT29 colon it was 108%; in the experiment on SNB-19 CNS, 102%; in the experiment on PC-3 prostate, 96.8%; in the experiment on SK-MEL-5 melanoma it was 101%; with UACC-62 melanoma, 98.7%. The growth with SK-MEL-28 melanoma was 115%; in the experiment with SK-MEL-2 melanoma, 108%; with EKVX NSCLC, 102%; with SN12C renal, 97.5%; in the experiment on UO-31 renal, 84.8%; in the experiment on TK-10 renal, 104%. The growth with ACHN renal is 106%; with CAKI-1 renal, 94.9%; in the experiment with A498 renal, 89.9%; in the experiment on CCRF-CEM leukemia it was 91.9%; in the experiment with MOLT-4 leukemia it was 93.5%.

As for `CCNCCNc1c(C)c(-c2ccc(C(F)(F)F)cc2)c(C#N)c2nc3ccccc3n12`, the growth was 78.6% with HCT-15 colon; 77.3% with HT29 colon; 78.6% in the experiment with SNB-19 CNS; 78.8% with U251 CNS; 76.1% with PC-3 prostate; 87.2% in the experiment with SK-MEL-5 melanoma. Besides, the growth in the experiment with UACC-62 melanoma was 92.4%; in the experiment on LOX IMVI melanoma it was 82.5%; in the experiment on SK-MEL-28 melanoma it was 103%; in the experiment on SK-MEL-2 melanoma it was 102%; in the experiment on EKVX NSCLC, 92.4%; in the experiment on SN12C renal it was 67.2%. The growth in the experiment with UO-31 renal is 79.1%; in the experiment on TK-10 renal, 109%; with ACHN renal it was 82.5%; in the experiment with CAKI-1 renal, 92.3%; with A498 renal it was 69.6%; in the experiment with CCRF-CEM leukemia it was 86.9%. Besides, in the experiment with MOLT-4 leukemia, the growth was 90.9%.

For `O=C(/C=C/c1ccco1)Nc1ncc(Cc2ccc(F)cc2)s1`, the growth in the experiment with HCT-15 colon is 15.3%; in the experiment with HT29 colon, 7.2% (active); with SNB-19 CNS, 48%; in the experiment with PC-3 prostate it was 30.2%; in the experiment with UACC-62 melanoma it was 16.8%; with LOX IMVI melanoma it was 28.9%. For the same compound, the growth with SK-MEL-28 melanoma is 48%; in the experiment on SK-MEL-2 melanoma it was 48.8%; with EKVX NSCLC, 29.1%; in the experiment on SN12C renal it was 28.5%; with UO-31 renal, 47.6%; in the experiment with TK-10 renal, 62.3%. The growth in the experiment with ACHN renal is 40.2%; in the experiment on CAKI-1 renal it was 34.4%; in the experiment with A498 renal, 19.3%; with CCRF-CEM leukemia, 21.9%; with MOLT-4 leukemia it was 20.9%.

For `O=C(NC1CCCCCC1)c1ccc2c(=O)n3c(nc2c1)CCCCC3`, the growth in the experiment on HCT-15 colon was 80.4%; with HT29 colon, 87.3%; in the experiment with SNB-19 CNS, 102%; in the experiment with U251 CNS, 99.7%; with PC-3 prostate it was 92.2%; with SK-MEL-5 melanoma, 94.9%. Further, the growth in the experiment with UACC-62 melanoma is 93.6%; with LOX IMVI melanoma, 96.1%; with SK-MEL-28 melanoma it was 108%; in the experiment with SK-MEL-2 melanoma it was 112%; with EKVX NSCLC it was 107%; in the experiment on SN12C renal, 97.8%. Further, the growth in the experiment with UO-31 renal was 99.8%; with TK-10 renal, 104%; in the experiment with ACHN renal it was 108%; in the experiment on CAKI-1 renal, 108%; in the experiment on A498 renal, 99.5%; with CCRF-CEM leukemia it was 98.8%. Moreover, the growth in the experiment on MOLT-4 leukemia is 128%.

Take `COc1cc(/C=C2\CN(S(=O)(=O)c3ccc(C)cc3)C/C(=C\c3cc(CN4CCCC4)c(O)c(OC)c3)C2=O)cc(CN2CCCC2)c1O`: the growth in the experiment with HCT-15 colon is -2.28% (active); with HT29 colon it was -60.7% (active); in the experiment on SNB-19 CNS, 15.6%; with U251 CNS, -74.5% (active); with PC-3 prostate, -20.2% (active); with SK-MEL-5 melanoma, -17.5% (active). The growth in the experiment on UACC-62 melanoma is 34.3%; in the experiment on LOX IMVI melanoma it was -92.5% (active); in the experiment with SK-MEL-28 melanoma, 10.3%; in the experiment with SK-MEL-2 melanoma it was 14.4%; in the experiment with EKVX NSCLC, 0.183% (active); with SN12C renal, -56.1% (active). In addition, the growth with UO-31 renal was 4.71% (active); in the experiment on TK-10 renal, 24.7%; with ACHN renal, 1.63% (active); in the experiment on CAKI-1 renal, 23.9%; in the experiment with A498 renal it was 40.9%; in the experiment on CCRF-CEM leukemia it was -5.62% (active). Besides, the growth in the experiment with MOLT-4 leukemia was -8.53% (active).

For the compound `COc1cc2cc(Oc3ccc(NC(=O)Nc4ccc(F)c(C(F)(F)F)c4)cc3)c(C)nc2cc1OCCN1CCCCC1`, the growth in the experiment with HCT-15 colon was -71.5% (active); with HT29 colon, -74% (active); in the experiment on SNB-19 CNS it was 62.9%; with U251 CNS, -85.3% (active); in the experiment with PC-3 prostate, -76% (active); in the experiment on SK-MEL-5 melanoma, -89.3% (active). The growth in the experiment on UACC-62 melanoma was 50.6%; in the experiment on LOX IMVI melanoma, -70.4% (active); in the experiment with SK-MEL-28 melanoma, -62.5% (active); in the experiment with SK-MEL-2 melanoma, 102%; with EKVX NSCLC, 57.6%; in the experiment with SN12C renal, 91.7%. Besides, the growth is 75.3% in the experiment on UO-31 renal; 118% in the experiment on TK-10 renal; 84.1% in the experiment with ACHN renal; -85% (active) in the experiment on CAKI-1 renal; 84.7% in the experiment with A498 renal; 2.51% (active) in the experiment with CCRF-CEM leukemia. For the same compound, the growth in the experiment with MOLT-4 leukemia is -14.5% (active).

Turning to `CCOC(=O)C1=C(c2ccccc2)N=C2N(c3ccccc3)N=C(C(C)=O)N2C1c1ccc(Br)cc1` (stereo unspecified), the growth was 92.2% with HCT-15 colon; 85.1% in the experiment with HT29 colon; 88.7% in the experiment with SNB-19 CNS; 98% in the experiment on U251 CNS; 77.6% in the experiment on PC-3 prostate; 94% in the experiment on SK-MEL-5 melanoma. The growth is 72.4% in the experiment on UACC-62 melanoma; 95.4% with LOX IMVI melanoma; 99.9% with SK-MEL-28 melanoma; 90.3% in the experiment on SK-MEL-2 melanoma; 93.9% in the experiment on EKVX NSCLC; 90% in the experiment with SN12C renal. Also, the growth with UO-31 renal was 72.7%; in the experiment with TK-10 renal, 109%; in the experiment with ACHN renal it was 93.3%; with CAKI-1 renal, 87.1%; in the experiment with A498 renal, 42.9%; in the experiment with CCRF-CEM leukemia, 87.7%. For the same compound, the growth in the experiment on MOLT-4 leukemia is 93.6%.
